Source: PubChem BioAssay (NCATS)
Inconclusive results are not listed. Entries that show only a call come without a potency. Unmarked numbers belong to inactive results. Calls of active or inactive are those of the source. Calls follow the shape of the dose curve; as a rule, active = well fitted inhibition curve with a large enough effect; inconclusive = small, poorly fitted or top-dose-only effect; inactive = flat fitted curve, though single readings scatter.

Assay: P-glycoprotein substrates identified in KB-8-5-11 adenocarcinoma cell line, qHTS therapeutic library screen (AID 1346987); also: nearly all actives have a fitted effect of over 65% in size; as to activity change, negative = cytotoxicity: series mostly up to about 44 µM
Outline: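 Compounds are pinned in dose-response onto KB-8-5-11 cells (500 cells/well, colchicine-free medium) and left 72 h at 37 degree C. CellTiter-Glo luminescence then yields AC50 values.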
Potency is read from the fitted curve at half-maximal effect.

| SMILES | Potency | activity change, negative = cytotoxicity |
| --- | --- | --- |
| CC(C)=CCC[C@](C)(O)[C@H]1CC[C@]2(C)[C@@H]1[C@H](O)CC1[C@@]3(C)CC[C@H](O)C(C)(C)[C@@H]3[C@@H](O[C@@H]3O[C@H](CO)[C@@H](O)[C@H](O)[C@H]3O[C@@H]3O[C@H](CO)[C@@H](O)[C@H](O)[C@H]3O)C[C@]12C (stereo not given in full) | inactive | – |
| CCOc1ccc(S(=O)(=O)n2c(C)nc3ccccc32)cc1 | inactive | – |
| COC(=O)c1ccnc(-c2cc(C(=O)NCCc3ccccc3)ccn2)c1 | inactive | – |
| Cn1cncc1C(N)(c1ccc(Cl)cc1)c1ccc2c(c1)c(-c1cccc(Cl)c1)cc(=O)n2C (stereo not given) | 3.26 µM (active) | – |
| COc1ccc([C@@]2(O)c3c(ccc(CC=C(C)C)c3O)NC(=O)[C@@H]2OC)cc1 | inactive | – |
| C/C1=C\CCC2=C[C@@H](OC2=O)c2c(C)coc2C1 | inactive | – |
| c1ccc(-c2csc(N3CCOCC3)n2)cc1 | inactive | – |
| COC(=O)C1(C)c2[nH]c3ccccc3c2CCN1C(=O)CCl (stereo not given) | 10.3 µM (active) | – |
| Cc1cccc(-c2[nH]c(Cc3cccc(C(N)=O)c3)nc2-c2ccc3nccnc3c2)n1 | inactive | – |
| COC(=O)[C@@]1(c2ccc(C)cc2)C[C@H]1CN1CCC(O)(c2ccccc2)CC1 | inactive | – |
| CC1CCC2(C(=O)O)CCC3(C)C(=CCC4C5(C)CCC(OC(=O)/C=C/c6ccccc6)C(C)(C)C5CCC43C)C2C1C (stereo not given) | inactive | – |
| Cc1cnc(Nc2ccc(F)cc2Cl)nc1-c1c[nH]c(C(=O)NC(CO)c2cccc(Cl)c2)c1 (stereo not given) | 3.66 µM (active) | – |
| CC1=CC(=O)[C@H]2C(C)(C)CCC[C@]2(C)[C@@]1(O)CO | inactive | – |
| C=CC(C)(O)C(O)CC1C(C)(O)C(O)C(O)C2C(C)(C)CCCC21C (stereo not given) | inactive | – |
| NC(=O)[C@H]1CCS[C@@H]2C[C@]3(CCCN3C(=O)Cc3ccc(NC(=O)COc4ccc(Cl)cc4Cl)cc3)C(=O)N12 | 20.6 µM (active) | – |
| C[C@@H]1O[C@@H](O[C@@H]2[C@@H](O)[C@H](O[C@H]3[C@H](O[C@H]4CC[C@@]5(C)C(CC[C@]6(C)C5CC=C5[C@@H]7CC(C)(C)CC[C@]7(C(=O)O[C@@H]7O[C@H](CO)[C@@H](O)[C@H](O)[C@H]7O[C@@H]7O[C@@H](C)[C@H](O[C@@H]8O[C@@H](C)[C@H](O)[C@@H](O)[C@H]8O)[C@@H](O)[C@H]7O)CC[C@]56C)[C@@]4(C)CO)O[C@H](C(=O)O)[C@@H](O)[C@@H]3O)O[C@H](CO)[C@H]2O)[C@H](O)[C@H](O)[C@H]1O (stereo not given in full) | – | 9.26% [at 9.29 µM] |
| C[C@@H]1C(=O)O[C@H]2[C@H](O)C34[C@H]5C[C@@H](C(C)(C)C)C36[C@@H](OC(=O)[C@@H]6O)O[C@@]4(C(=O)O5)[C@@]12O (stereo not given in full) | inactive | – |
| OCC1OC(Oc2cc(O)cc(/C=C/c3ccc(O)cc3)c2)C(O)C(O)C1O (stereo not given) | inactive | – |
| CC(=O)OC[C@@]12C(=O)C[C@@H](C)[C@]3(C[C@@H](c4ccoc4)O[C@H]3OC(C)=O)[C@H]1CCC[C@]21CO1 | inactive | – |
| CC1(C)CCC2(C(=O)OC3OC(CO)C(O)C(O)C3O)CCC3(C)C(=CCC4C5(C)CCC(O)C(C)(C(=O)O)C5CCC43C)C2C1O (stereo not given) | inactive | – |

| SMILES | Potency | activity change, negative = cytotoxicity |
| --- | --- | --- |
| C[C@@H]1O[C@@H](O[C@H]2[C@H](OC(=O)[C@]34CCC(C)(C)C[C@H]3C3=CCC5[C@@]6(C)C[C@H](O)[C@H](O[C@@H]7O[C@H](CO)[C@@H](O)[C@H](O)[C@H]7O)[C@@](C)(CO)C6[C@H](O)C[C@@]5(C)[C@]3(C)CC4)OC[C@H](O)[C@@H]2O)[C@H](O)[C@H](O)[C@H]1O[C@@H]1OC[C@@H](O)[C@H](O[C@@H]2OC[C@](O)(CO)[C@H]2O)[C@H]1O (stereo not given in full) | – | 6.69% [at 9.29 µM] |
| Cc1nc([C@](C)(O)CO)sc1-c1cnc(N)c(O[C@H](C)c2cc(F)ccc2-n2nccn2)c1 | 11.6 µM (active) | – |
| CC(C)(O)CC(CO)NC(=O)CC(O)CC(=O)Cc1ccccc1 (stereo not given) | inactive | – |
| CNC(=S)NS(=O)(=O)c1cc(CCNC(=O)c2cc(Cl)ccc2OC)ccc1OC | inactive | – |
| C=C1C(O)C(O)C2(CC3C(C)=CCC4C(C)(CO)CCCC34C)OC2C1O (stereo not given) | inactive | – |
| C[C@@H]1O[C@@H](O[C@H]2[C@H](O)[C@@H](O)[C@H](OC3CCC4(C)C5CCC(C)(C(CO)OC6OC(CO)C(O)C(O)C6O)CC5=CCC4C3(C)C)O[C@@H]2CO)[C@H](O)[C@H](O)[C@H]1O (stereo not given in full) | inactive | – |
| COc1cc(/C=C/C(=O)OC[C@H]2O[C@@](CO)(O[C@H]3O[C@H](CO)[C@@H](O)[C@H](O)[C@H]3O)[C@@H](OC(=O)/C=C/c3ccc(O)c(OC)c3)[C@@H]2O)ccc1O | inactive | – |
| O=C(O)COCCN1CCN([C@H](c2ccccc2)c2ccc(Cl)cc2)CC1 | inactive | – |
| Cc1c(C(=O)N2CCOc3ccc(-c4ccc(N)nc4)cc3C2)ccc(S(C)(=O)=O)c1F | 10.3 µM (active) | – |
| CC/C=C/CC1=C(CCCCC(CCC(=O)O)OC(C)=O)CCC1=O (stereo not given) | inactive | – |
| O=C(O)Cc1ccc2oc(-c3ccc(NC(=O)/C=C/c4ccc(Br)cc4)c(F)c3)nc2c1 | inactive | – |
| CC1(C)CC[C@]2(C(=O)O[C@@H]3O[C@H](CO)[C@@H](O)[C@H](O)[C@H]3O)CC[C@]3(C)C(=CCC4[C@@]5(C)C[C@@H](O)[C@H](O)C(C)(C)C5[C@H](O)C[C@]43C)[C@@H]2[C@@H]1O (stereo not given in full) | inactive | – |
| C[C@@H]1O[C@@H](OC[C@H]2O[C@@H](Oc3cc(O)cc4c3C(=O)C(O)(Cc3ccc(O)cc3)O4)[C@H](O)[C@@H](O)[C@@H]2O)[C@H](O)[C@H](O)[C@H]1O (stereo not given in full) | inactive | – |
| C[C@@H]1C(=O)OC[C@H]2C(C(=O)O)=C[C@@H]3CC(C)(C)C[C@]312 | inactive | – |
| O=C(/C=C\c1ccc(O)cc1)N[C@@H](Cc1ccc(O)cc1)C(=O)O | inactive | – |
| Nc1nc2c(c(N3CCNCC3)n1)CCC1=C2[C@@H]2CCCC[C@@H]2O1 | inactive | – |
| NC1CCCCN(c2c(F)cc3c(=O)c(C(=O)O)cn(C4CC4)c3c2Cl)C1 (stereo not given) | inactive | – |
| N#C[C@@H]1C[C@H](F)CN1C(=O)CNC1[C@H]2CN(C(=O)c3ccc(F)cc3)C[C@@H]12 (stereo not given in full) | inactive | – |
| O=C(Nc1ccccc1)N1CCN(Cc2ccc3ccccc3n2)CC1 | inactive | – |
| CN(C)C/C=C/C(=O)Nc1cc2c(Nc3ccc(F)c(Cl)c3)ncnc2cc1OC1CCOC1 (stereo not given) | 14.6 µM (active) | – |
